Screening results from PubChem.
PNC inhibitor = inhibitors of perinucleolar compartment assembly; PC3M PTB-GFP, PNC prevalence imaging, 16 h; stronger effect = lower value; AID 2417; activity change (PNC), negative = inhibition, % at 10 µM; 140,000 tested, 3.1% active;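 active = readout at or below -70, meaning at least 70% loss of cells showing the perinucleolar compartment, a nuclear body marking cancer cells; inconclusive = readout between -30 and a set limit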
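Read-out is percentage of cells bearing a perinucleolar compartment, from automated 20x imaging of fixed, Hoechst-stained PC3M PTB-GFP cells. Cells were seeded 4 h, then exposed 16 h to compound (23 nl of library stock) in duplicate plates.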
HPGD inh = HPGD (human) dehydrogenase inhibition. purified HPGD, NADH fluorescence kinetic, PGE2 substrate. 150,000 tested, 4.3% active. P15428. Potency, µM, usual class: inhibitors
Target sequence (P15428 whole entry, looked up): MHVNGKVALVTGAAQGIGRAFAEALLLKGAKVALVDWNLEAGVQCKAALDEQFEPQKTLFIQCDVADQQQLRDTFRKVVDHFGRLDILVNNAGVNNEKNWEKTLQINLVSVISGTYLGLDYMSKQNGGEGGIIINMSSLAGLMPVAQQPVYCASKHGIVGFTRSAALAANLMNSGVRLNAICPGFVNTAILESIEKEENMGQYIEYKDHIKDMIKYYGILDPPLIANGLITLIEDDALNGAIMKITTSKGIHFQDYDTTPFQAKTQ
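20 nM HPGD preincubated 15 min at room temperature with compound in 50 mM Tris-HCl pH 8, 0.01% Tween 20. Started with 1 mM NAD+ and 30 uM prostaglandin E2; NADH fluorescence (360/450 nm) read 5 times over 30-s intervals, last minus first.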
JMJD2E inh = blocks human JMJD2E demethylase activity; 230,000 tested, 1.6% active; B2RXH2; JMJD2E catalytic domain, FDH-coupled NADH fluorescence (FDH is formaldehyde dehydrogenase); Potency, µM (doses to about 57.1 µM), most hits filed as inhibitors; note: nearly all actives have a fitted effect of over 50% in size
Target sequence (B2RXH2 1-337 limits assumed): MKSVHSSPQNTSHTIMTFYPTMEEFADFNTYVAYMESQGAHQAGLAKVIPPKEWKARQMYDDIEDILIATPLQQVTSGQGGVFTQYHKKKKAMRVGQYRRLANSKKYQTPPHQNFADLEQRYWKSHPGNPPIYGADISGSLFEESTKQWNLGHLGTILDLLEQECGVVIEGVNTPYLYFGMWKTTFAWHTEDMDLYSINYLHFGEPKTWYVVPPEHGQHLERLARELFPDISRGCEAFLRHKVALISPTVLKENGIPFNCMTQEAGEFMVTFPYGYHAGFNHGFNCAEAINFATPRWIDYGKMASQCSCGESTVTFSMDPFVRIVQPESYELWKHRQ
ALDH1A1 inh = inhibitors of human aldehyde dehydrogenase 1A1 | Purified ALDH1A1, NADH fluorescence, propionaldehyde substrate | Potency, µM (series often up to 75.3 µM), usual class: inhibitors | 220,000 tested, 7.3% active | AID 1030
Numbers stand for hits; [ ] = dose if it differs, or a comment. Most compounds without a hit are left out; they make up all but 11% or so of the library. Unless noted, calls come from the whole dose curve; as a rule, active = well fitted inhibition curve with a large enough effect (not every such curve was filed as active); inconclusive = small, poorly fitted or top-dose-only effect, or another doubt; inactive = no such curve, though single readings can be large or run the other way.

`OCCC1CN(Cc2cc3c(cc2Cl)OCO3)CCN1Cc1ccccc1` (centres undefined) gave JMJD2E inh inactive and ALDH1A1 inh inactive.
For CN1CCc2cc(NC(=O)Nc3cccnc3)ccc21 the results were HPGD inh inactive, JMJD2E inh inactive and ALDH1A1 inh inactive.
Screening COCCNC(=O)c1cc2cc(Cl)cc(Cl)c2oc1=O returned JMJD2E inh inactive and ALDH1A1 inh 25µM.
For Cn1ccnc1 the results were HPGD inh inactive, JMJD2E inh inactive and ALDH1A1 inh inactive.
Screening C=CC1=C2C=C(C3CC3)N(Cc3ccc4c(c3)OCO4)C=C2C(=O)C(C)(OC(=O)c2ccco2)C1=O (centres undefined) returned HPGD inh inactive, JMJD2E inh inactive[11.4 µM] and ALDH1A1 inh inactive[13.5 µM].
`CC(=O)N1CCN(c2ccc([N+](=O)[O-])c(-n3nc(C)cc3C)c2)CC1` gave PNC inhibitor inactive, HPGD inh inactive, JMJD2E inh inactive and ALDH1A1 inh inactive.
For Cc1ccc(NC(=O)CN2C(=O)/C(=C3\SC(=S)N(C4CCS(=O)(=O)C4)C3=O)c3ccccc32)cc1 (centres undefined) the results were PNC inhibitor inactive, HPGD inh inactive, JMJD2E inh inactive and ALDH1A1 inh 1.4µM.
`COC(=O)[C@@H]1C[C@H]1[C@@H](N)c1ccccc1` gave HPGD inh inactive, JMJD2E inh inactive and ALDH1A1 inh inactive.
Oc1c(N=NC(=S)Nc2ccccc2F)c2ccccc2n1Cc1ccc(F)cc1 was read as JMJD2E inh inactive and ALDH1A1 inh 16µM.
O=C(COC(=O)c1c[nH]c(=O)[nH]c1=O)Nc1ccccc1F was read as JMJD2E inh inactive and ALDH1A1 inh 28µM.
For Cc1nc2ncnn2c(C)c1CCC(=O)N1CCN(c2ccccn2)CC1 the results were PNC inhibitor inconclusive, HPGD inh inactive, JMJD2E inh inconclusive and ALDH1A1 inh inactive.
Cc1ccc(C(=O)NCC2CCCO2)cc1[N+](=O)[O-] (centres undefined) was read as PNC inhibitor inactive, HPGD inh inactive, JMJD2E inh inactive and ALDH1A1 inh inactive.
For O=C(Nc1ccc([N+](=O)[O-])cc1)N1CCCCC1 the results were JMJD2E inh inactive and ALDH1A1 inh inactive.
Cc1[nH]c2ccccc2c1SCCNC(=O)c1ccc(Br)o1 was read as PNC inhibitor inconclusive, HPGD inh 14µM, JMJD2E inh inactive and ALDH1A1 inh inactive.
Screening CCCOC(=O)c1cc(-c2ccc(C=O)o2)ccc1Cl returned PNC inhibitor inconclusive, HPGD inh inactive, JMJD2E inh inactive and ALDH1A1 inh inconclusive.
For Cc1ccc2nc3c(cc(C#N)c(=O)n3CCN3CCOCC3)c(=O)n2c1 the results were PNC inhibitor -122, JMJD2E inh inconclusive and ALDH1A1 inh inconclusive.
`O=C(CSc1nnc(CNc2ccccc2)o1)N1CCCc2ccccc21` gave PNC inhibitor inconclusive, HPGD inh inactive, JMJD2E inh inactive and ALDH1A1 inh 8.91µM.
`CCCCc1ccc(NC(=O)CC(C)(C)C)cc1` gave PNC inhibitor inactive, HPGD inh 14µM, JMJD2E inh inactive and ALDH1A1 inh inactive.
`CCOC(=O)c1cnn(-c2ccccc2)c1NC(=O)c1ccccc1C` gave PNC inhibitor inactive, HPGD inh inactive, JMJD2E inh inactive and ALDH1A1 inh inconclusive.
Screening Cc1cccc(Nc2nc(-c3cccs3)cs2)n1 returned PNC inhibitor -105.2, HPGD inh inactive, JMJD2E inh inactive and ALDH1A1 inh inconclusive.
Cc1ccc(C(=O)C[n+]2cc(Br)cc(Br)c2)cc1[N+](=O)[O-] was read as PNC inhibitor inactive, HPGD inh inactive, JMJD2E inh inactive and ALDH1A1 inh 16µM.
Screening Cc1cccc2nc(COc3ccc(-c4ccccc4)cc3)cn12 returned JMJD2E inh inconclusive and ALDH1A1 inh inactive.
Screening CN1CCN(c2ccccc2NC(=O)c2cc3ccccc3o2)CC1 returned PNC inhibitor inactive, HPGD inh inactive, JMJD2E inh inactive and ALDH1A1 inh inactive.
`COc1ccc(C)cc1S(=O)(=O)N(C)CC(=O)Nc1ccccc1` gave PNC inhibitor -108, HPGD inh inactive, JMJD2E inh inactive and ALDH1A1 inh inconclusive.
CC(C)(C)NC[C@H](O)c1cc(O)cc(O)c1 was read as HPGD inh inactive, JMJD2E inh inactive and ALDH1A1 inh inactive.
`Oc1[nH]c2c(Cl)cc(Cl)cc2c1N=NC(=S)NCC1CCCO1` (centres undefined) gave PNC inhibitor inactive, HPGD inh inactive, JMJD2E inh inactive and ALDH1A1 inh 0.45µM.
`O=C(CCCCCN1C(=O)c2ccccc2C1=O)NC1CCCC1` gave PNC inhibitor inactive, HPGD inh 4.47µM, JMJD2E inh inactive and ALDH1A1 inh inconclusive.
Screening CC1C/C(=N/Nc2nc3ccccc3[nH]2)CC(C)(C)C1 (centres undefined) returned PNC inhibitor inconclusive, HPGD inh inactive, JMJD2E inh inactive and ALDH1A1 inh inconclusive.
COc1ccccc1N1CC(C(=O)OCC(=O)c2ccc(F)cc2)CC1=O (centres undefined) was read as PNC inhibitor inactive, HPGD inh inactive, JMJD2E inh inactive and ALDH1A1 inh inactive.
`CCOc1cc(S(=O)(=O)N2CCC(c3nc4ccccc4s3)CC2)c(OCC)cc1S(=O)(=O)N1CCCCC1` gave PNC inhibitor inactive, HPGD inh inactive, JMJD2E inh inactive and ALDH1A1 inh inactive.
`Cc1ccc(N2C(S)=C(C#N)C(=O)NC2c2cccs2)cc1` (centres undefined) gave PNC inhibitor -114, HPGD inh 22µM, JMJD2E inh inactive and ALDH1A1 inh inactive.
Screening CC(=O)Nc1nonc1-c1nc2ccccc2n1Cc1ccccc1 returned PNC inhibitor inactive, HPGD inh inconclusive, JMJD2E inh inconclusive and ALDH1A1 inh inconclusive.
Cc1cc(C)n(-c2ccc(Cl)c(C(=O)NCc3ccccc3)n2)n1 was read as JMJD2E inh inactive and ALDH1A1 inh inactive.
Screening Cc1cc(C)nc(NC(=O)CSc2ccccn2)n1 returned PNC inhibitor inactive, HPGD inh inactive, JMJD2E inh inactive and ALDH1A1 inh 10µM.
O=C(C(Cc1ccccc1)N1C(=O)c2ccccc2C1=O)N1CCc2ccccc21 (centres undefined) was read as PNC inhibitor -100, HPGD inh inactive, JMJD2E inh inactive and ALDH1A1 inh inactive.
COC(=O)/C=C/C(=O)Nc1ccc(O)c(Cl)c1 was read as PNC inhibitor inactive, HPGD inh inactive, JMJD2E inh inactive and ALDH1A1 inh 13µM.
For Cc1n[nH]c(=O)n1-c1ccc(OCc2ccccc2)cc1 the results were JMJD2E inh inactive and ALDH1A1 inh inactive.
`NNC(=O)c1cc(-c2ccc(O)cc2)nc2ccc(Br)cc12` gave JMJD2E inh inactive and ALDH1A1 inh 14µM.
COc1ccc2c(c1OC)C(=O)OC2CC(=O)c1ccc(N(C)C)cc1 (centres undefined) was read as PNC inhibitor inactive, HPGD inh inactive, JMJD2E inh inactive and ALDH1A1 inh inactive.
Screening O=C(NCCc1ccccc1)c1nc2c(nnn2Cc2ccccc2Cl)c(=O)[nH]1 returned PNC inhibitor inactive, HPGD inh 7.9µM, JMJD2E inh inactive and ALDH1A1 inh inactive.
`CCCS(=O)(=O)NCCc1cc2ccc(C)cc2[nH]c1=O` gave PNC inhibitor inactive, HPGD inh inconclusive, JMJD2E inh inactive and ALDH1A1 inh inconclusive.
Screening Cc1ccc(S(=O)(=O)N2CC=C(c3ccc(F)cc3)CC2)cc1 returned PNC inhibitor -80, HPGD inh inactive, JMJD2E inh inactive and ALDH1A1 inh inactive.
